This passage reports activity change results from PubChem BioAssay AID743279 (National Center for Advancing Translational Sciences (NCATS), 2014).

Hit rate of the full screen: of about 360,000 compounds, about 17,000 (4.7%) were called active. About 5% were inconclusive and are not listed. Cut-off read from the data, not from the text of the source: active = activity change below about -50%; inconclusive = mostly about -30% to -49%; inactive = weaker than that. The list comes from a sample in which actives are over-represented; it also holds similar structures and randomly drawn compounds.
% is set by controls: 0 for no effect and ±100 for the full control effect.

A short description of this assay: qHTS for Inhibitors of Inflammasome Signaling: IL-1-beta AlphaLISA Primary Screen. To be noted: THP-1 LPS/ATP IL-1B secretion, 16 h; at 57.5 µM, active compounds read low. The method, boiled down:
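Secreted IL-1B measured by AlphaLISA bead assay after 16 h compound exposure of THP-1 cells; compounds (final up to 57.5 uM) added 1 h before LPS (250 ng/mL) and ATP (1.25 mM) stimulation; lower signal means less secretion.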
(Quantitative high-throughput screening tests each substance at several concentrations.)
Regarding `CN1OC[C@@H]2CN(S(=O)(=O)c3cccc(C(F)(F)F)c3)[C@H](c3ccc(-c4cc5ccccc5o4)cc3)C[C@@H]21`, the activity change was -0.573% (inactive).
Turning to `COc1ccc(N2C(=O)CC(N3CCC(C(N)=O)CC3)C2=O)cc1` (configuration not stated), the activity change was -4% (inactive).
For the molecule `CCNC(=S)Nc1ccc(OC(F)(F)F)cc1`, the activity change was -1.65% (inactive).
On to `CCOC(=O)c1c(NC(=O)COC(=O)c2ccc(S(=O)(=O)C(F)F)cc2)sc(C(=O)N(C)C)c1C`, for which the activity change was -22% (inactive).
Turning to `CC(CO)N1CCS(=O)(=O)CC1` (configuration not stated), the activity change is 19.8% (inactive).
Consider `CC(C)c1nccn1S(=O)(=O)c1cc([N+](=O)[O-])ccc1Cl`, for which the activity change was 0% (inactive).
Next, `CCN(CC)S(=O)(=O)c1ccc(NC(=O)c2cnc(C)cn2)cc1`: 57% (inactive); `CCN(CC)CCCN=C(N)N`: -17.5% (inactive); `CC(Nc1nc(N2CCN(CCO)CC2)nc2ccccc12)c1ccccc1` (configuration not stated): -90.7% (active).
Turning to `CC(C)n1c(NCc2c[nH]c3ccccc23)nc2ccccc21`, the activity change is -81.7% (active).
The value for `CC1C=CCC2C(=O)N(c3cccc(C(=O)N4CCCCCC4)c3)C(=O)C12` (configuration not stated) was 23.7% (inactive); that for `CN(C)C(=O)c1coc2nc3ccccc3nc12` was 25.5% (inactive); that for `CC(C)(c1ccccc1)c1ccc(OCCN)cc1` was -93.8% (active).
In the case of `C/C=C/c1ccc(OCC(O)CN2CCCCCCC2)c(OC)c1` (configuration not stated), the activity change was -53.6% (active).
Regarding `OCC1(CCOc2ccccc2)CCN(Cc2cn[nH]c2-c2ccccc2)CC1`, the activity change was -2.13% (inactive).
The value for `CCOCCCNC(=O)C1(O)c2cc(Br)ccc2NC(=O)N1c1ccc(C)c(C)c1` (configuration not stated) was 29.6% (inactive); that for `O=C(NCc1nnnn1-c1ccc(Cl)cc1)c1ccc([N+](=O)[O-])o1` was -76.1% (active); that for `CN(Cc1ccccc1)C(=O)CCC1CCN(C(=O)c2ccco2)CC1` was -7.63% (inactive).
Next, `COc1ccc(NC(=O)C2(C)Cc3c(-c4cccc(NC(C)=O)c4)ccnc3O2)cc1OC` (configuration not stated): -4.57% (inactive).
The value for `O=S1(=O)CC(N2CCSCC2)CN1Cc1cn(Cc2cccc(Cl)c2)nn1` (configuration not stated) was -25.6% (inactive).
In the case of `NS(=O)(=O)c1ccc(NC(=O)COC(=O)c2c3c(nc4ccccc24)/C(=C\c2ccc4c(c2)OCO4)CCC3)cc1`, the activity change was -62.6% (active).
The value for `CCC(C)c1ccccc1N1CC(C(=O)N2CCN(S(=O)(=O)c3ccc(F)cc3)CC2)CC1=O` (configuration not stated) was -6.2% (inactive); that for `Cc1ccc(-c2nn(-c3cccc(F)c3)cc2CNCCc2ccncc2)o1` was -77.5% (active).
With `CCN(CC)CCCNC(=O)Cn1cnc2sc(C)c(S(=O)(=O)N3CCN(c4ncccn4)CC3)c2c1=O`, the activity change is 18.1% (inactive).
Next, `COc1cc(C(=O)NNC(=O)CN2C(=O)NC3(CCCC3)C2=O)cc(OC)c1OC`: -7.47% (inactive).
Regarding `CCOC(=O)C1(C)CCCN(C(=O)c2ccc(N(C)C)cc2)C1` (configuration not stated), the activity change was 9.68% (inactive).
For the molecule `COC(C[C@H](O)CC(=O)[C@@H](C)OCc1ccccc1)OC`, the activity change is -16.6% (inactive).
Turning to `NC1=CC(=O)C(=O)c2cccnc21`, the activity change was -59.7% (active).
The value for `CC(OC(=O)c1ccccc1NCCO)C(=O)Nc1ccnn1C(C)C` (configuration not stated) was 0% (inactive); that for `COc1cccc(/C=C/C(=O)OCC(=O)N2CCCc3ccccc32)c1` was -0.538% (inactive).
Consider `COC(=O)c1c(C)[nH]c(C(=O)/C=C/c2ccc(Cl)cc2)c1C`, for which the activity change was -3.64% (inactive).
Consider `COC(=O)CSc1nnc(NC(=O)CCc2ccccc2)s1`, for which the activity change was 12.3% (inactive).
Next, `COc1ccc(-c2cc(C(=O)N(C)Cc3ccc(OC)c(OC)c3OC)c3ccccc3n2)cc1OC`: -13.9% (inactive); `COC(=O)CCc1sc(Nc2ccc(Br)cc2)nc1-c1ccc(OC)cc1`: -13.7% (inactive).
On to `O=[N+]([O-])/C=C/c1ccc2c(ccn2Cc2ccccc2)c1`, for which the activity change was -90.5% (active).
Next, `CCc1ccc(C(=O)N2CCN(S(=O)(=O)c3sc(C(=O)O)c(C)c3C(=O)O)CC2)cc1`: 20.6% (inactive).
On to `O=C(Cc1ccc(Br)cc1)N1CCN(c2ccccn2)CC1`, for which the activity change was 8.64% (inactive).
Next, `COc1nnc(-c2ccc(C)c(S(=O)(=O)N(C)C)c2)c2ccccc12`: -11.4% (inactive); `O=C(CN1C(=O)NC2(CCOc3ccccc32)C1=O)NCc1ccc(F)cc1` (configuration not stated): -15.8% (inactive); `Cc1cccc(C)c1N1CCN(S(=O)(=O)N2CCCCC2)CC1`: -53.3% (active).
Next, `COc1ccccc1C(=O)c1ccccc1C(=O)c1ccccc1`: -7.51% (inactive); `CC(C)NC(=O)N1Cc2cc(C(=O)NCC(F)(F)F)nc(-c3cccc(-c4cc5ccccc5o4)c3)c2[C@@H]1CCO`: -22.8% (inactive); `N#CCCC(C#N)(c1cccnc1)N1CCOCC1` (configuration not stated): 2.31% (inactive).
The value for `COc1ccc(NC(=O)N2CCCC(C(=O)Nc3ccccc3OC)C2)cc1` (configuration not stated) was -1.11% (inactive); that for `Cc1cc(OCCCC(=O)Nc2cc(S(=O)(=O)N3CCOCC3)ccc2N2CCOCC2)ccc1Cl` was -1.02% (inactive).
For `COc1cc(/C=C/C(=O)OCC(=O)c2ccccc2)cc(OC)c1OC`, the activity change is 18.6% (inactive).
On to `Cc1nc(N2CCN(c3ccccn3)CC2)c2c(C)c(C(=O)Nc3ccc(F)c(Cl)c3)sc2n1`, for which the activity change is -58.3% (active).
With `CCOc1cc(C=NNC(=O)CCCC(=O)NN=Cc2ccc(O)c(OCC)c2)ccc1O`, the activity change is 0% (inactive).
The value for `CSCC[C@H](NC(=O)NCCc1ccc(F)cc1)C(=O)O` was 3.5% (inactive); that for `CSc1ccccc1NC(=O)CN(C)CC(=O)Nc1ccc(Cl)cc1[N+](=O)[O-]` was -0.613% (inactive); that for `Cc1cc(C(=O)CCl)c(C)n1CC1COc2ccccc2O1` (configuration not stated) was -68.9% (active).
Next, `Cn1cnnc1Sc1ccc(CN2CCN(C3CCCC3)C(CCO)C2)o1` (configuration not stated): 0.321% (inactive); `COCCCNCC(=O)Nc1sc(C)c(C)c1C(=O)OC`: 0.516% (inactive); `C[C@H]1NS(=O)(=O)c2cc(Cl)ccc2O[C@@H]1c1ccccc1`: 51.9% (inactive).
`Cc1ccc(C2Nc3ccccc3C(=O)N2CCN2CCNC2=O)cc1` (configuration not stated): the activity change is 10.9% (inactive).
Consider `CC(CO)NCC12CC3CC(CC(C3)C1)C2` (configuration not stated), for which the activity change is 4.35% (inactive).
The value for `C=CCOc1ccccc1CNn1c(C)n[nH]c1=S` was 0.633% (inactive).
